Screening results: PubChem, National Center for Advancing Translational Sciences (NCATS)
This is a sample that favours compounds with a hit; in the whole collection about 2.2% have one here.
aSyn yeast inh = alpha-synuclein toxicity inhibition in yeast; Yeast expressing alpha-synuclein, growth rescue, BacTiter-Glo, 24 h; Potency, µM (top dose mostly 46.1 µM), inactives show at the highest dose growth rescue (activation), most hits filed as activators; hit rate 0.14% among 370,000; AID 652106; further: % of control where 0% means no effect; nearly all actives have a fitted effect of over 65% in size
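Screening used galactose-induced yeast with toxic alpha-synuclein levels, exposed to compound for 24 hr at 30 deg C. Cell growth, read with BacTiter-Glo luminescence, gave the measured signal.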
Mito fusion act = inhibitors of mitochondrial division or activators of mitochondrial fusion; S. cerevisiae fusion-defective mutant growth rescue, CellTiterGlo 48 h; Potency, µM (doses to about 46.1 µM), without a hit: top-dose growth rescue (activation), hits mostly activators; hit rate 0.23% among 320,000; further: % of control where 0% means no effect; nearly all actives have a fitted effect of over 45% in size
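S. cerevisiae fusion-defective temperature-sensitive mutants (e.g. fzo1-1, mgm1-5) grown 48 h at 37C in YPEG (ethanol/glycerol non-fermentable) medium with 23 nl compound per well; growth rescue read as CellTiterGlo luminescence.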
TDP-43 yeast inh = inhibitors of TDP-43 toxicity in yeast; AID 652104; Potency, µM (doses to about 46.1 µM), for the others: at the top dose growth rescue (activation), actives largely listed as activators; TDP-43 expressing yeast growth rescue, BacTiter-Glo, 24 h; hit rate 1.8% among 410,000; further: % of control where 0% means no effect; nearly all actives have a fitted effect of over 50% in size
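Growth rescue of TDP-43-toxic yeast measured as ATP luminescence (BacTiter-Glo). Cells grown to mid-log in raffinose, induced in galactose at OD600=0.02, exposed to compound 24 hr at 30 deg C.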
FUS yeast rescue = suppressors of FUS proteinopathy in yeast; S. cerevisiae FUS-expressing, growth rescue, OD600, 24 h; Potency, µM (doses to about 76.6 µM), most hits filed as activators; hit rate 0.24% among 390,000;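 further: plate controls were DMSO vehicle for no effect and reference control for full effect; nearly all actives have a fitted effect of over 55% in size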
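Cultures pregrown in 2.5% raffinose medium are shifted to minimal medium containing 2% galactose to express toxic FUS. Compounds are tested at several concentrations. After 24hr at 30C, growth is quantified at 600 nm absorbance.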
Abeta rescue = compounds reversing amyloid beta toxicity in yeast. yeast expressing A-beta42, growth rescue, OD600, 48 h; response scale: 0% DMSO, 100% iron-clioquinol control. Potency, µM (top dose mostly 46.1 µM), usual class: activators. hit rate 0.063% among 410,000; further: nearly all actives have a fitted effect of over 55% in size
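Yeast growth medium received pinned compounds, then yeast cells expressing toxic A-beta were added; plates incubated at 30 C for 48 hr. Growth read as absorbance at 600 nm, normalized to DMSO and equimolar FeCl3 plus clioquinol controls.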
* hit, by the source's call; i = inactive; ? = inconclusive; · = no result shown; ! = not active in a repeat; [ ] = remark or other dose. The call rests on the fitted dose curve; in most records, active means well fitted curve in the direction sought with a large enough effect; inconclusive means small, poorly fitted or top-dose-only effect, or another doubt; inactive means no such curve, though single readings can be large; an effect the other way counts as inactive or inconclusive. Potency means the concentration at half of the fitted maximal effect.

SMILES | aSyn yeast inh | Mito fusion act | TDP-43 yeast inh | FUS yeast rescue | Abeta rescue
CCn1nc(-c2ccccc2C)nc2c(=O)n(C)c(=O)nc1-2 | -76% | · | · | · | ·
CNc1cc(C)c(C#N)c2nc3ccccc3n12 | -2% | 2% | ? | i | i
O=C(O)CSc1ccc2ccccc2n1 | -9% | -6% | 20% | i | i
Cc1cc(-c2csc(N)n2)c(C)n1C | -8% | -1% | -3% | i | i
NC(c1ccc(F)c(F)c1)c1nc(-c2cc(F)cc(F)c2)cs1 (stereo not given) | -1% | · | 21% | i | ?
COc1cccc(OCCNc2cc(N3CCOCC3)ccc2[N+](=O)[O-])c1 | 4% | 11% | 18µM* | i | i
C=CCC[C@@H](Cc1ccc(F)cc1)C(=O)OC[C@@H]1CCCN1C(=O)[C@H](CC=C)CC(=O)N[C@H](CO)Cc1ccccc1 | ? | · | ? | 20µM* | i
CCOc1ccccc1C(=O)NCc1nc2cccnc2n1Cc1ccc(C)cc1 | · | · | 16µM* | i | i
Nc1nonc1-n1nnc(C(=O)N/N=C/c2ccc(OCc3ccccc3)cc2)c1CN1CCCCC1 | 1% | -4% | ? | i | ·
CCCCCOC(=O)Cc1c(O)c2ccccc2n(C)c1=O | 13% | 1% | 11µM* | i | i
CC(C)=CC(=O)O[C@@H]1Cc2cc3ccc(=O)oc3cc2OC1(C)C | 8% | 9% | 14µM* | i | i
CCCCNc1ncnc2c1cnn2-c1ccc(C)cc1C | -10% | 14% | 13µM* | i | i
O=C(Nc1ccc(Cl)cc1)N1CCC(c2ccccc2)C1 (stereo not given) | 1% | -2% | 11µM*! | i | i
O=[N+]([O-])c1cc(/C=N/N2CCOCC2)cs1 | 3% | 1% | ? | i | i
CCOC(=O)c1ccc(NS(=O)(=O)c2ccc(SC)cc2)cc1 | 20% | 20µM* | ? | ? | i
CCOC(=O)[C@@H]1[C@H]2COc3cc(OC)ccc3[C@H]2N2C(=O)N(c3ccc(Cl)cc3)C(=O)[C@]12C | 9% | · | 19% | ? | i
Cc1ccc(-c2nc3cccnc3s2)cc1NS(=O)(=O)c1cccs1 | -13% | ? | 11µM* | i | i
C=CCC[C@@H](Cc1ccc(F)cc1)C(=O)OC[C@H]1CCCN1C(=O)[C@@H](CC=C)CC(=O)N[C@H](CO)Cc1ccccc1 | -1% | · | 19% | ? | i
O=C(CCCN1CCC(O)(c2cccc(C(F)(F)F)c2)CC1)c1ccc(F)cc1 | 2% | 23µM*! | -7% | i | i
C=CCn1c(SCC(=O)C(C)(C)C)nnc1-c1cccs1 | 1% | 1% | 8% | i | i
Cc1cccc(N2CCN(C(=O)CSc3ccsc3[N+](=O)[O-])CC2C)c1 (stereo not given) | 9% | 20% | 18µM* | i | ?
O=C(Nc1nnc(-c2cccs2)o1)c1cccc(C(F)(F)F)c1 | 3.2µM* | 12% | 7.1µM* | i | 6.3µM*
COc1ccccc1NC(=O)CSc1nc2c(oc3ccccc32)c(=O)n1Cc1ccco1 | · | · | 21% | i | i
Nc1cc(-c2cccc(Br)c2)nn1Cc1ccccc1 | 13% | 3% | ? | · | i
O=C(Nc1ccccc1F)c1oc2ccccc2c1NC(=O)C12CC3CC(CC(C3)C1)C2 | · | · | 4% | i | i
SMILES | aSyn yeast inh | Mito fusion act | TDP-43 yeast inh | FUS yeast rescue | Abeta rescue
CCOC(=O)[C@@H]1[C@H]2COc3ccc(Br)cc3[C@@H]2N2C(=O)N(c3ccccc3)C(=O)[C@@]12C | ? | 1% | 35µM* | i | i
COc1ccccc1CCNC(=O)c1cc2c(=O)n3cccc(C)c3nc2n1C | · | · | ? | i | i
CCS(=O)(=O)Nc1cccc(C2=NN(S(=O)(=O)CC)C(c3cccs3)C2)c1 (stereo not given) | -6% | 0% | -10% | i | i
COc1cc(OC)cc(C(=O)NC(=S)NNC(=O)c2cnccn2)c1 | 3.5µM* | 25% | ? | i | i
COc1ccc(NC2c3ncccc3C(=O)N2Cc2ccccc2)c(OC)c1 (stereo not given) | -13% | 4% | -13% | ? | i
Fc1cccc(Cc2c(-c3ccco3)nc3c(Cl)cc(C(F)(F)F)cn23)c1 | 12% | · | 13µM* | i | i
CCCn1c(C)cc(C(=O)COc2ccc(-c3nnco3)cc2)c1C | 11% | 2% | 28µM* | i | i
NC(=NC(=O)c1ccc(Cl)cc1)N1N=CCC1c1ccccc1 (stereo not given) | 0% | 14% | ? | i | i
CCOC(=O)CSc1nc2sc3c(c2c(=O)n1-c1ccccc1)CC(C(C)C)OC3 (stereo not given) | · | · | 2% | i | i
CCOc1ccc(-c2[nH]ncc2-c2ccc(Cl)cc2)c(O)c1 | -46% | 3% | 35µM* | i | i
Cc1cc(-c2ccc(C)c(S(=O)(=O)NCCc3ccccc3)c2)on1 | · | · | ? | i | i
COC(=O)c1ccc(C2c3c(oc4cc(C)c(C)cc4c3=O)C(=O)N2c2ccccn2)cc1 (stereo not given) | · | · | 6% | i | i
Cc1ccc(NC(=O)CN2C(=O)CCSc3ccccc32)c(C)c1 | 3% | · | 16µM* | i | i
CCCS(=O)(=O)c1c(S(=O)(=O)CCC)c2cc(C(C)(C)C)ccn2c1C(=O)c1ccccc1 | · | · | -8% | 18µM* | i
O=S(=O)(c1ccccc1F)N1CCN(c2nc(-c3cccnc3)nc3ccccc23)CC1 | 4% | ? | -16% | i | i
CCc1c2c3n4c1CCC[C@@H]4C[C@@H]3O[Si](C(C)C)(C(C)C)OC(C)C2=O (stereo not given in full) | · | · | · | i | ·
Cc1onc(-c2ccccc2Cl)c1C(=O)NCC1CCCO1 (stereo not given) | -5% | 5% | -13% | i | i
CCc1cccc(C)c1NC(=O)CSc1n[nH]c(N)n1 | 7%[1.84 µM] | · | 10% | i | i
CC(O)C(NS(=O)(=O)c1ccc(Cl)cc1)C(=O)OCCOc1ccc(F)cc1 (stereo not given) | -1% | · | 17% | i | i
Cc1ccc(Cl)cc1C1=CC(=O)C[C@H](c2ccc(F)cc2)C1 | 3% | ? | ? | i | i
CC(=O)N(C)c1ccc(C=C2C=Cc3ccccc32)cc1 | 5% | · | 14µM* | · | i
O=C(Nc1ccno1)Nc1ccc(Cl)cc1Cl | -12% | 9% | 14µM* | i | i
O=C(COc1ccc(Cl)cc1Cl)NNC(=S)NCc1ccco1 | 7% | 11% | 15% | i | ?
CCc1ccc(S(=O)(=O)Nc2cc3c(cc2C)n(C)c(=O)c(=O)n3C)cc1 | · | · | 25% | i | i
COCCCn1c(C(=O)N2CC(C)OC(C)C2)cc2c(=O)n3ccccc3nc21 (stereo not given) | -3% | -2% | 16% | i | i
COc1ccc(C(=O)NCCc2sc(-c3ccc(F)cc3)nc2C)cc1OC | · | · | 20% | i | i
Cc1cccc(-c2nc(CCNC(=O)c3ccccc3Br)cs2)c1 | · | · | 13µM* | i | i
